The sequences below were run against FAM163B (assay: pooled miR-30 sensor sort-seq; sequence = guide strand). Conditions: shRNA.
Also: reference of the scale not given here.

Row | Sequence | sensor-assay potency score (higher = more potent)
1 | TTCTGGCTGAAGGAGGTGGAGG | -1.34
2 | TTCTTGCAGCAGTAGTACTGGA | -0.857
3 | TAGAGCACGCGCTCCCCGCCGT | -0.76
4 | TAGCACAGAACAGCGATGATGC | -0.556
5 | TCCTCCGACTCGTCCTTCTTGC | -1.53
6 | TTGGTCAGCACCAGGTTGCGGT | -0.802
7 | TCGCAGTGGGAGCAGCTGCGGC | -1.52
8 | TCCGACTCGTCCTTCTTGCAGC | -1.44
9 | TCCTGCAGGAAGAAGGTGGGGG | -0.682
10 | TCTTGCAGCAGTAGTACTGGAG | -0.35
11 | TTGTAGAGCACGCGCTCCCCGC | -1.32
12 | TTGCGGTTGGAGTGCAGCGGGG | -1.47

What follows are sequences tested against FAM164C in the same assay as above. Conditions: shRNA.

Row | Sequence | sensor-assay potency score (higher = more potent)
13 | TTGATGGTCTTACACTTGGGAA | -1.53
14 | TTTCTTTCTGCTTTGCATCAAA | -1.22
15 | TTCTTGATGGTCTTACACTTGG | -0.537
16 | ATCACTTTCTGGATCTTGCTGG | 0.553
17 | TTATCCAGAATCAACTCTTTGT | -0.353
18 | TAGCTCTGCAGGCAGATCTGGG | -1.11
19 | TTTACTGCTGAAGAGAAGCAGA | -0.62
20 | TAGAGGTGGAAGACAGTTCTTG | -0.364
21 | TTTGTTGCTCAAAAGCTGCTTC | 0.134
22 | TAATTTTCTGTAGCTCTCCGTT | -0.559
23 | TAGTCTTCGGATCTGCACCCAC | -0.402

From the OligoGym collection
